From PubChem BioAssay
Shown is part of a subset that was picked to be rich in hits.
Pf Dd2 growth: Plasmodium falciparum Dd2 growth inhibition; P. falciparum Dd2 growth, SYBR Green, 72 h; Potency, µM (doses to about 28.9 µM), usual class: inhibitors; 120,000 tested, 4.3% active; AID 1347417; active means well fitted inhibition curve with a large enough effect; further: nearly all actives have a fitted effect of over 65% in size
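Infected erythrocytes (Dd2, 0.3% parasitemia, 2.5% hematocrit final) are added to compound in RPMI-1640/Albumax II medium, grown 72 h at 37C in low oxygen, then lysed with saponin/Triton-X containing SYBR Green and read by fluorescence.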
Of the large screens only hits and unclear results are named; the others gave an inactive call.

Cc1cnc(CCNC(=O)NC(C)C)n1C1CC1	none
O=C(Nc1ccc(Oc2ccccc2)cc1)N[C@H]1CO[C@H]2[C@@H]1OC[C@H]2OC(=O)Nc1cccc2ccccc12	none
COCc1nc(C2CC(N)C2)cc(N2CCC(NS(C)(=O)=O)CC2)n1 (stereo unspecified)	none
COc1ccccc1-c1cc([C@H]2CN3CC[C@H]2C[C@@H]3COC(=O)Nc2ccc(C(C)C)cc2)nc(C)n1	Pf Dd2 growth 12.6µM
Cc1ccc(CNC(=O)c2nnn(CC(=O)Nc3cc(C)ccc3C)c2N)cc1	none
COCC(=O)NC[C@H]1C[C@@H]2CCN1C[C@@H]2c1cc(-c2ccccc2)nc(C)n1	none
Cc1nc(C)c(C(=O)N2CCC(CCOc3ccccc3)C2)s1 (stereo unspecified)	none
COc1ccc(-c2cc3ccc(O)c(CN4CCCC(C)C4)c3oc2=O)cc1OC (stereo unspecified)	Pf Dd2 growth 4.5µM
Cc1cnc(CCNC(=O)c2n[nH]c(=O)c3ccccc23)n1C1CCC1	none
COc1ccc(NC(=O)[C@@H]2C[C@H](c3cccc(C(F)(F)F)c3)N(Cc3cnn(C)c3)C2)cc1	none
COCC1CCN(Cc2cc3cc4c(cc3nc2-c2ccc(Cl)cc2)OCO4)C1 (stereo unspecified)	none
COCCNC(=O)N1CCC2(C1)C(=O)N(C)c1ccc(OC)cc12 (stereo unspecified)	none
CN(C(=O)NC1CCCC1)C1CCc2ccccc2C1 (stereo unspecified)	none
COc1ccc(-c2cc([C@H]3CN4CC[C@H]3C[C@@H]4CNS(=O)(=O)c3ccc(Cl)cc3)n(C)n2)cc1OC	Pf Dd2 growth 0.631µM
Cc1ccc(NC(=O)N2CCC3(CC2)C(=O)N(CC(=O)N2CCCC2)CN3c2ccccc2)cc1	Pf Dd2 growth 7.08µM
COCC(=O)NC[C@H]1O[C@@H](CO)[C@@H](O)[C@H]1N1CCC(C)CC1	none
CC(C)c1nnc(C2CN(C(=O)c3ccc(F)c(F)c3)CC23CCOCC3)o1 (stereo unspecified)	none
COc1ccc(-c2cc([C@H]3CN4CC[C@H]3C[C@@H]4CN)n(C)n2)cc1OC	Pf Dd2 growth 11.2µM
CCOC(=O)CCNC(=O)N1CCCCCCNC(=O)[C@@H]2C[C@@H](c3nc(-c4cccnc4)no3)C[C@@H]21	none
COc1cccc(CC(=O)N2CCC3(CC2)CC(OCC2CC2)CCO3)c1 (stereo unspecified)	none
COCC(=O)N1CCC2(CCN(Cc3cccc(C)n3)CC2)C(CO)C1 (stereo unspecified)	none
COC1CCOC2(CCN(C(=O)c3cccc(C)c3)CC2)C1 (stereo unspecified)	none
COc1ccc(-c2cc3ncc(C(=O)c4cc([N+](=O)[O-])ccc4O)cn3n2)cc1	none
O=C1Nc2ccccc2C12CCN([S+](=O)([O-])c1ccsc1)CC2	none
CCOc1ccc(-c2nonc2NC(=O)c2ccc(C)cc2)cc1OCC	Pf Dd2 growth 2µM
Cc1ccc(NC(=O)Cn2ccn3nc(-c4ccc(F)cc4)c(CO)c3c2=O)cc1Cl	none
O=C(Cc1cccc(F)c1)NC1CCN(C(=O)N2CC3CC(C2)[C@H]2CCCC(=O)N2C3)CC1 (stereo partly specified)	none
O=C(c1ccc(NCc2ccncc2)cc1)N1CCCC2(CCNCC2)CC1	none
COc1ccc2c(c1)C1(CCN(C(=O)COc3ccc(Cl)cc3)C1)C(=O)N2C (stereo unspecified)	Pf Dd2 growth 7.1µM
CCCNC(=O)c1ccc2c(c1)N=C(CCC)c1ccccc1S2	none
NC(=O)C1CCN([C@H]2[C@@H]3OC[C@@H](O3)[C@@H](NCc3ccc(F)cc3)[C@@H]2O)CC1	none
Cc1ccc(Cl)cc1-n1nc(-c2c(C)nc3scc(CC(=O)NCC(C)C)n3c2=O)cc1C	none
COc1cccc([S+](=O)([O-])N2CCCC3(CC(Cc4ccccc4)=NO3)C2)c1 (stereo unspecified)	none
Cn1cnc(S(=O)(=O)N2CCC(N3C(=O)C4(CCCC4)C3c3ccccc3)CC2)c1 (stereo unspecified)	none
Cc1ccc(NC(=O)N2CC(C(=O)N(C)C)C3(CCOCC3)C2)cc1 (stereo unspecified)	none
Cn1cc(C(=O)N2CC(Oc3ccc(-c4nc(-c5ccccc5)no4)cc3)C2)cn1	none
CCOC(=O)c1ccc(Nc2cc(-c3ccccc3)nc(C)n2)cc1	none
O=C(NCCCN1CCCc2ccccc21)c1cccnc1N1CC2CC(C1)[C@H]1CCCC(=O)N1C2 (stereo partly specified)	none
Cc1ccn(CC(=O)N2C[C@@H](COCC3CC3)[C@H](c3ccccn3)C2)n1	none
Cc1ccc(C)c(Cn2nnc(C(=O)NCc3ccc(Cl)cc3Cl)c2N)c1	Pf Dd2 growth 4.5µM
Cc1cccc(CNCc2ccccc2OCC(O)CN2CCSCC2)c1 (stereo unspecified)	Pf Dd2 growth 1.6µM
COc1ccc(-c2noc([C@@H]3Cc4nc[nH]c4CN3Cc3cccs3)n2)cc1	none
COc1cc(CN2CCOCC2)ccc1OCC(O)CN1CCSCC1 (stereo unspecified)	none
CC(=O)NCCCC(=O)N1CCC2(CC1)CN(C(=O)NC(C)C)Cc1ccccc1O2	none
Cc1ncsc1C1N(C2CCN(C(=O)C3CCC3)CC2)C(=O)C12CCCC2 (stereo unspecified)	none
CN(C)C(C(=O)N1CCN(Cc2nccn2C)CC1)c1cccc(F)c1 (stereo unspecified)	none
COc1cccc(CNC(=O)[C@@H]2C[C@@H](O)CN2C2CCN(C(=O)c3cccs3)CC2)c1	Pf Dd2 growth 8.9µM
Cc1nnnn1CCC(=O)N[C@H]1CN(S(C)(=O)=O)C[C@@H]1C(C)C	none
COCCNC(=O)c1ccc(OC2CCN(C(C)CCSC)CC2)c(Cl)c1 (stereo unspecified)	Pf Dd2 growth 11.2µM
Cc1noc(C)c1S(=O)(=O)N1CCCC(Cc2noc(-c3ccncc3)n2)C1 (stereo unspecified)	none
COc1nccc(N2CCC(CC(=O)N3CCN(CCC#N)CC3)CC2)n1	none
Cc1noc(C)c1S(=O)(=O)N1CCC(N(CCC(C)C)C2CCOCC2)CC1	Pf Dd2 growth 13µM
COc1ccc(C)cc1NC(=O)c1oc2ccc(S(=O)(=O)N3CCCCC3)cc2c1C	none
Cc1nc(-c2ccc(N(C)C)cc2)cc([C@H]2CN3CC[C@H]2C[C@@H]3CNC(=O)C(C)(C)C)n1	Pf Dd2 growth 7.1µM
CCn1nccc1C(=O)N1CCCC(COc2ccccc2C(=O)NC(C)C)C1 (stereo unspecified)	none
O=C1COCC2(CN(CCCc3ccccc3)C2)CN1Cc1ccccc1	none
COc1ccccc1Nc1sc(C(=O)c2ccc(F)cc2)c(N)c1S(=O)(=O)c1ccc(C)cc1	none
CCn1ncc(C(=O)N2C[C@@H](COC)[C@H](c3nc(C4CC4)no3)C2)c1C	none
CCc1ccccc1NC(=O)Cn1nnc(C(=O)NCc2ccccc2Cl)c1N	none
COc1cccc(CN2C(=O)CCCCC2C(=O)NC2CCCCCC2)c1 (stereo unspecified)	Pf Dd2 growth 8.9µM
O=C(O)c1ccc2nc(-c3cc4cccc(O)c4oc3=O)[nH]c2c1	none
COC(=O)N1CCn2ncc(C(=O)Nc3ccc(Cl)cc3Cl)c2C1	none
Cc1nc(C2CCCC2)cc([C@H]2CN3CC[C@H]2C[C@@H]3CNC(=O)c2ccco2)n1	none
CC(=O)N1CCN(C(=O)c2cnc(-c3cccnc3)nc2)CC(O)C1 (stereo unspecified)	none
COc1ccc(OC)c(NC(=O)CSC2=Nc3ccccc3C3=NC(CCC(=O)NCc4ccccc4)C(=O)N23)c1 (stereo unspecified)	Pf Dd2 growth 13µM
Cc1cccc(-n2nc(C)c(CCC(=O)NC3CC3)c2Oc2ccccc2C)c1	none
COc1cc(NC(=O)Cn2c(-c3ccc(F)cc3)nc(C)cc2=O)cc(OC)c1	none
Cc1ccc(-c2cn3c(n2)CO[C@@H](CNCc2ccc(S(C)(=O)=O)cc2)C3)cc1	none
CC1=C[C@@H](CN2CCN(C)CC2)[C@H](C(C)C)C[C@H]1Cc1nnc(C)o1	none
CCNC(=O)N1Cc2[nH]cnc2C[C@H]1c1nc(-c2ccc(F)c(Cl)c2)no1	none
